CYP2C19 inhib: inhibitors of human CYP2C19; P33261; CYP2C19 Supersomes, luciferin-H EGE luminescence, 30 min; inhibition, % at 5 µM; actives 21% (n = 96,000); AID 778;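 active = CYP2C19 inhibition above a set limit at 5 µM in the primary screen, cut at about 50% in these data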;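 also: plate controls were negative control wells for no effect and 2.5 mM tranylcypromine positive control for full effect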
CYP2C9 inhib: blocks human cytochrome P450 2C9 | P11712 | CYP2C9 Supersomes, luciferin-H conversion, luminescence | inhibition, % at 5 µM | actives 20% (n = 96,000);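 active = blocking of liver enzyme CYP2C9 beyond about 50% at 5 µM, limit read from the data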
Target sequence (P11712 whole entry, looked up): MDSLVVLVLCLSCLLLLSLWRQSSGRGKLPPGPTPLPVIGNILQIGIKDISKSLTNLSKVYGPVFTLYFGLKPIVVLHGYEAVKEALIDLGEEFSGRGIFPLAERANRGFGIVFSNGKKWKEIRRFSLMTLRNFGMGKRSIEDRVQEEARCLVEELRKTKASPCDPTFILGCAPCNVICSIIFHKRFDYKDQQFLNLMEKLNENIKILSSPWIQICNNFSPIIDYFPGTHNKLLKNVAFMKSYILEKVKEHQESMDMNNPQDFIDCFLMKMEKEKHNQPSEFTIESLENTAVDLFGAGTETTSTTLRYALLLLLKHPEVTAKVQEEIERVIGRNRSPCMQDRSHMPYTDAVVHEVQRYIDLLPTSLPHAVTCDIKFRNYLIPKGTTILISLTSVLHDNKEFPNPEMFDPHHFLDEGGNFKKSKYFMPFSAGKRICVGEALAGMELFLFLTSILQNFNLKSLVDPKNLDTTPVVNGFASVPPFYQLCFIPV
sEH act: activators of human soluble epoxide hydrolase; P34913; purified human sEH enzymatic activity, activator screen; activation, % at 2 µM; actives 0.04% (n = 91,000); AID 717; in the data active = activation above about 37%
CYP2C9 act: increases human cytochrome P450 2C9 activity; P11712; recombinant CYP2C9, luciferin-H conversion, luminescence; active compounds read high; factor 1 = untreated enzyme, 0 = blocked; activation factor at 5 µM; actives 1.4% (n = 96,000); AID 1024;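 active = activation factor of 2 or more for CYP2C9 at a 5 µM dose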;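 also: 0 = sulfaphenazole-blocked wells and 1 = vehicle-only wells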
sEH inh: blocks human soluble epoxide hydrolase activity. inhibition, % at 2 µM. actives 0.34% (n = 91,000). recombinant human sEH enzymatic activity assay. P34913. AID 707; in the data active = inhibition above about 80%
CYP2C19 act: cytochrome P450 2C19 (human) activation | recombinant CYP2C19, luciferin-H EGE luminescence; active compounds read high; 0 = fully inhibited enzyme, 1 = untreated enzyme | P33261 | activation factor at 5 µM | 96,000 tested, under 10 active;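 active = activation factor of at least 2 at 5 µM in the primary screen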;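 also: 0 = wells with 2.5 mM tranylcypromine and 1 = vehicle-only wells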
An asterisk follows results filed as active; · = no result shown. Rows were chosen to be rich in hits. Some 27% of all compounds tested hit in one or more screens of this group.

SMILES	CYP2C19 inhib	CYP2C9 inhib	sEH act	CYP2C9 act	sEH inh	CYP2C19 act
COc1ccccc1NC(=O)CSc1nnc(-c2ccncc2)o1	84*	30	-8	0.7	9	0.2
CCC(c1nc2ccccc2c(=O)n1CCCn1ccnc1)N1C(=O)c2ccccc2C1=O (stereo unspecified)	93*	85*	11	0.1	-14	0.1
CCCOc1ccc(NC(=O)CC2C(=O)N(CC)C(=S)N2Cc2cccs2)cc1 (stereo unspecified)	82*	52*	4	0.5	-3	0.2
COc1ccc(NC(=O)c2c(-c3ccccc3)noc2C)c(OC)c1	46	31	15	0.7	-13	0.5
O=C(CSc1nnc(CNC(=O)c2ccccc2F)o1)c1ccc(Cl)cc1	37	54*	-5	0.5	7	0.6
CCCc1nc2ccccc2c(=O)n1/N=C/c1ccccc1O	62*	86*	·	0.1	·	0.4
CCCCCOC(=O)CC(C(=O)OCCCCC)N1CCCCC1 (stereo unspecified)	·	·	4	·	-3	·
CCOC(=O)c1ccc(NC(=O)CCNS(=O)(=O)c2ccc3c(c2)oc(=O)n3C)cc1	10	-30	·	1.3	·	0.9
COc1ccccc1Nc1nc(C2(C)CCC(=O)O2)cs1 (stereo unspecified)	81*	39	-6	0.6	7	0.2
c1ccc(CNCc2ccc3c(c2)OCO3)nc1	·	·	-8	·	8	·
S=C(NCc1ccccn1)Nc1cccc(Cl)c1	57*	-12	-9	1.1	8	0.4
Cc1cc(C(=O)N2CCCCCC2)cs1	58*	-7	-2	1.1	0	0.4
COc1ccc2c(c1)CC/C(=C\c1ccc(OC)c(Cn3cccn3)c1)C2=O	97*	91*	-1	0.1	-1	0
N#CCCN(C(=O)CSc1ccc2c(c1)OCCO2)c1ccccc1	93*	56*	·	0.4	·	0.1
CC(C)(C)c1nc(S(=O)(=O)c2ccc(Cl)cc2)c(N2CCOCC2)o1	13	0	-2	1	4	0.9
COc1ccc(/C=N/NC(=O)CSCC(=O)Nc2ccccc2)cc1OC	-13	6	0	0.9	-2	1.1
CCC(Oc1ccccc1)C(=O)Nc1ccc(S(=O)(=O)N2CCOCC2)cc1 (stereo unspecified)	·	·	-6	·	6	·
CC(=O)N1CCc2cc(S(=O)(=O)NCCCN3CCN(Cc4ccccc4)CC3)ccc21	52*	50	2	0.5	0	0.5
COC(=O)c1c(NC(=O)CN2CCN(c3ccccc3)CC2)c2c(C)cccc2n1C	34	27	12	0.7	-12	0.7
Cc1cc(C)c(S(=O)(=O)/N=C2\C=CC(=O)C(Cl)=C2)c(C)c1	51*	16	-10	0.8	11	0.5
C/C(=C(\C#N)C(=O)NC1CCCCC1)N(C)C	22	0	1	1	0	0.8
O=c1[nH]c(CSc2nnc(NCCCN3CCOCC3)s2)nc2cc(Cl)ccc12	-7	2	2	1	0	1.1
CCOC(=O)CSc1nnc(CNC(=O)c2ccc(OC)cc2)n1-c1ccc(OC)cc1	9	6	15	0.9	-15	0.9
CCOc1ccc(S(=O)(=O)Nc2ccccn2)c2ccccc12	19	17	8	0.8	-8	0.8
COc1ccc(C(=O)N2CC=C(c3ccccc3)CC2)cc1S(=O)(=O)N1CCOCC1	86*	81*	2	0.2	-3	0.1
SMILES	CYP2C19 inhib	CYP2C9 inhib	sEH act	CYP2C9 act	sEH inh	CYP2C19 act
Cc1ccc(C(C(=O)NC2CCCCC2)N2CCOCC2)cc1 (stereo unspecified)	0	-28	8	1.3	-10	1
O=C(Oc1ccc2c(c1)C(=O)c1ccccc1CO2)c1ccccc1	17	73*	3	0.3	-5	0.8
CCn1c(SCC(=O)Nc2nc(C)c(C)s2)nnc1-c1cccs1	·	·	0	·	-1	·
OC1(c2ccc(F)cc2)CCN(Cc2ccccc2)C1 (stereo unspecified)	84*	1	-4	1	3	0.2
C[C@@]12CC(=O)NC1N(C(=O)c1ccccc1)C(c1ccccc1OC(=O)c1ccccc1)C2 (stereo partly specified)	40	32	-3	0.7	3	0.6
COc1cccc(C2CC(c3cccs3)=NN2C(=S)Nc2ccccc2)c1OC (stereo unspecified)	24	43	-7	0.6	7	0.8
COCCn1c(SCC(=O)Nc2sc(C)c(C)c2C#N)nnc1C(C)C	80*	92*	6	0.1	-11	0.2
CCC(C)C(NC=C1C(=O)OC(C)(C)OC1=O)C(=O)O (stereo unspecified)	0	2	-8	1	8	1
Cc1occc1C(=O)Nc1ccc2c(c1)OCCO2	81*	47	1	0.5	2	0.2
O=C(CCN1CCN(c2ccccc2)CC1)Nc1nccs1	46	31	0	0.7	-1	0.5
COc1ccc(S(=O)(=O)N(C)c2ccc(C(=O)NCC3CCCO3)cc2)cc1 (stereo unspecified)	-6	53*	5	0.5	-2	1.1
CC(C)C(=O)NCCc1nc2ccccc2n1CCCOc1ccc(Cl)cc1	77*	77*	1	0.2	0	0.2
Cc1cc(C(=O)CSc2nc3ccccc3o2)c(C)n1CC1CCCO1 (stereo unspecified)	27	1	-4	1	5	0.7
CCOC(=O)Cc1csc(SC(C)C(=O)Nc2ccc(NC(C)=O)cc2)n1 (stereo unspecified)	68*	91*	13	0.1	-13	0.3
CC(C)(C)n1nnnc1C(c1cccs1)N(Cc1ccccc1)Cc1ccco1 (stereo unspecified)	31	53*	0	0.5	0	0.7
CCOCCn1c(CN2CCN(c3ccc(F)cc3)CC2)nc2c1c(=O)n(C)c(=O)n2C	9	39	·	0.6	·	0.9
Nc1ccccc1N1CCN(C(=O)c2ccccc2)CC1	·	·	13	·	-9	·
CCCOc1ccccc1NC(=O)c1ccc(N)cc1	39	-168	11	2.7*	-12	0.6
CCOc1cc(C2c3c(n[nH]c3C)C(=O)N2c2ccc(Br)cc2)ccc1O (stereo unspecified)	81*	71*	2	0.3	0	0.2

Bioassay records from PubChem BioAssay.
